Measured values reported in PubChem BioAssay AID1159580 (chemical genetic matrix, 2015).
Among all 5,500 compounds or so, about 2,000 (36%) were called active. Inconclusive results (about 18%) are left out. No stated cut-off is given here; in the data, active means normalized growth mostly below about 0.91 (no sharp cut-off); inconclusive means no clear call, values can overlap the other calls; inactive means mostly above about 0.92. Some of the results follow.

Experiment: chemical genetic growth profiling, strain panel (AID 1159580);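 further: tested at 20 µM; growth read once vehicle control cultures reached saturation at 30 °C; 1 = growth at the plate median or of vehicle wells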
Conditions: growth OD

Measured: normalized growth

CC(=O)Nc1ccc(OC(=O)c2ccccc2O)cc1
active: S. cerevisiae deletion strains, locus YJR075W, strain HOC1, stronger effect = lower value 0.85 | S. cerevisiae deletion strains, locus YKL009W, strain mrt4, stronger effect = lower value 0.848 | S. cerevisiae deletion strains, locus YKR001C, strain vps1, stronger effect = lower value 0.794 | S. cerevisiae deletion strains, locus YLR221C, strain rsa3, stronger effect = lower value 0.871 | S. cerevisiae deletion strains, locus YLR320W, strain mms22, stronger effect = lower value 0.832 | S. cerevisiae deletion strains, locus YLR418C, strain cdc73, stronger effect = lower value 0.682 | S. cerevisiae deletion strains, locus YML032C, strain rad52, stronger effect = lower value 0.897 | S. cerevisiae deletion strains, locus YNL071W, strain lat1, stronger effect = lower value 0.809 | S. cerevisiae deletion strains, locus YNL233W, strain BNI4, stronger effect = lower value 0.832 | S. cerevisiae deletion strains, locus YNL248C, strain rpa49, stronger effect = lower value 0.862 | S. cerevisiae deletion strains, locus YNL307C, strain MCK1, stronger effect = lower value 0.576 | S. cerevisiae deletion strains, locus YNL322C, strain KRE1 (second series), stronger effect = lower value 0.888 | S. cerevisiae deletion strains, locus YOL006C, strain TOP1, stronger effect = lower value 0.463 | S. cerevisiae deletion strains, locus YOR184W, strain ser1, stronger effect = lower value 0.756 | S. cerevisiae deletion strains, locus YOR270C, strain vph1, stronger effect = lower value 0.635 | S. cerevisiae deletion strains, locus YOR290C, strain snf2, stronger effect = lower value 0.857 | S. cerevisiae deletion strains, locus YPL078C, strain atp4, stronger effect = lower value 0.83
inactive: S. cerevisiae deletion strains, locus YJR066W, strain TOR1, stronger effect = lower value 0.929 | S. cerevisiae deletion strains, locus YKL068W, stronger effect = lower value 0.96 | S. cerevisiae deletion strains, locus YKL085W, strain MDH1 (second series), stronger effect = lower value 0.95 | S. cerevisiae deletion strains, locus YKL085W, strain MDH1, stronger effect = lower value 0.95 | S. cerevisiae deletion strains, locus YKL160W, strain elf1, stronger effect = lower value 0.978 | S. cerevisiae deletion strains, locus YKL190W, strain CNB1, stronger effect = lower value 0.987 | S. cerevisiae deletion strains, locus YKR026C, strain gcn3, stronger effect = lower value 0.965 | S. cerevisiae deletion strains, locus YKR091W, strain srl3, stronger effect = lower value 0.962 | S. cerevisiae deletion strains, locus YLL001W, strain dnm1, stronger effect = lower value 0.96 | S. cerevisiae deletion strains, locus YLL026W, stronger effect = lower value 0.978 | S. cerevisiae deletion strains, locus YLL041C, strain sdh2, stronger effect = lower value 0.995 | S. cerevisiae deletion strains, locus YLR027C, strain aat2, stronger effect = lower value 0.992 | S. cerevisiae deletion strains, locus YLR039C, strain RIC1, stronger effect = lower value 0.676 | S. cerevisiae deletion strains, locus YLR058C, strain SHM2, stronger effect = lower value 0.941 | S. cerevisiae deletion strains, locus YLR102C, strain apc9, stronger effect = lower value 0.943 | S. cerevisiae deletion strains, locus YLR113W, strain HOG1, stronger effect = lower value 0.901 | S. cerevisiae deletion strains, locus YLR258W, strain gsy2, stronger effect = lower value 0.918 | S. cerevisiae deletion strains, locus YLR262C, strain YPT6 (second series), stronger effect = lower value 0.972 | S. cerevisiae deletion strains, locus YLR262C, strain YPT6, stronger effect = lower value 0.733 | S. cerevisiae deletion strains, locus YLR268W, strain sec22, stronger effect = lower value 0.894 | S. cerevisiae deletion strains, locus YLR330W, strain CHS5, stronger effect = lower value 0.959 | S. cerevisiae deletion strains, locus YLR342W, strain FKS1 (second series), stronger effect = lower value 0.938 | S. cerevisiae deletion strains, locus YLR342W, strain FKS1, stronger effect = lower value 1.01 | S. cerevisiae deletion strains, locus YLR357W, strain rsc2, stronger effect = lower value 0.929 | S. cerevisiae deletion strains, locus YLR370C, strain arc18, stronger effect = lower value 0.934 | S. cerevisiae deletion strains, locus YLR371W, strain rom2, stronger effect = lower value 0.952 | S. cerevisiae deletion strains, locus YLR384C, strain iki3, stronger effect = lower value 1 | S. cerevisiae deletion strains, locus YML016C, strain PPZ1, stronger effect = lower value 0.977 | S. cerevisiae deletion strains, locus YML120C, strain ndi1, stronger effect = lower value 0.951 | S. cerevisiae deletion strains, locus YML124C, strain tub3, stronger effect = lower value 0.955 | S. cerevisiae deletion strains, locus YMR058W, strain fet3, stronger effect = lower value 0.939 | S. cerevisiae deletion strains, locus YMR078C, strain ctf18, stronger effect = lower value 0.935 | S. cerevisiae deletion strains, locus YMR125W, strain sto1, stronger effect = lower value 0.982 | S. cerevisiae deletion strains, locus YMR129W, stronger effect = lower value 0.989 | S. cerevisiae deletion strains, locus YMR205C, strain PFK2, stronger effect = lower value 0.967 | S. cerevisiae deletion strains, locus YMR223W, strain ubp8, stronger effect = lower value 0.938 | S. cerevisiae deletion strains, locus YMR231W, strain pep5, stronger effect = lower value 1.01 | S. cerevisiae deletion strains, locus YMR307W, strain GAS1, stronger effect = lower value 0.707 | S. cerevisiae deletion strains, locus YNL067W, strain RPL9B, stronger effect = lower value 0.897 | S. cerevisiae deletion strains, locus YNL153C, strain GIM3, stronger effect = lower value 0.936 | S. cerevisiae deletion strains, locus YNL183C, strain NPR1, stronger effect = lower value 0.858 | S. cerevisiae deletion strains, locus YNL209W, strain ssb2, stronger effect = lower value 0.95 | S. cerevisiae deletion strains, locus YNL250W, strain rad50, stronger effect = lower value 0.978 | S. cerevisiae deletion strains, locus YNL271C, strain bni1, stronger effect = lower value 0.955 | S. cerevisiae deletion strains, locus YNL298W, strain CLA4, stronger effect = lower value 0.925 | S. cerevisiae deletion strains, locus YNR049C, strain mso1, stronger effect = lower value 0.964 | S. cerevisiae deletion strains, locus YNR052C, strain pop2, stronger effect = lower value 0.98 | S. cerevisiae deletion strains, locus YOL012C, strain htz1 0.544 | S. cerevisiae deletion strains, locus YOL147C, strain pex11, stronger effect = lower value 0.943 | S. cerevisiae deletion strains, locus YOR001W, strain rrp6, stronger effect = lower value 0.962 | S. cerevisiae deletion strains, locus YOR061W, strain CKA2, stronger effect = lower value 0.967 | S. cerevisiae deletion strains, locus YOR069W, strain VPS5, stronger effect = lower value 0.985 | S. cerevisiae deletion strains, locus YOR070C, strain gyp1, stronger effect = lower value 0.932 | S. cerevisiae deletion strains, locus YOR080W, strain dia2, stronger effect = lower value 1.02 | S. cerevisiae deletion strains, locus YOR083W, strain WHI5, stronger effect = lower value 0.928 | S. cerevisiae deletion strains, locus YOR106W, strain vam3, stronger effect = lower value 0.954 | S. cerevisiae deletion strains, locus YOR136W, strain idh2, stronger effect = lower value 0.948 | S. cerevisiae deletion strains, locus YOR144C, strain elg1, stronger effect = lower value 0.947 | S. cerevisiae deletion strains, locus YOR231W, strain MKK1, stronger effect = lower value 0.909 | S. cerevisiae deletion strains, locus YOR265W, strain rbl2, stronger effect = lower value 0.987 | S. cerevisiae deletion strains, locus YOR316C, strain cot1, stronger effect = lower value 0.947 | S. cerevisiae deletion strains, locus YPL051W, strain arl3, stronger effect = lower value 0.957 | S. cerevisiae deletion strains, locus YPL106C, strain sse1, stronger effect = lower value 0.926 | S. cerevisiae deletion strains, locus YPL240C, strain hsp82, stronger effect = lower value 0.973 | S. cerevisiae deletion strains, locus YPL241C, strain CIN2, stronger effect = lower value 0.977 | S. cerevisiae deletion strains, locus YPL256C, strain CLN2, stronger effect = lower value 0.881 | S. cerevisiae deletion strains, locus YPR119W, strain clb2, stronger effect = lower value 0.941 | S. cerevisiae deletion strains, locus YPR141C, strain kar3, stronger effect = lower value 0.967 | S. cerevisiae deletion strains, locus YPR163C, strain tif3, stronger effect = lower value 0.931 | S. cerevisiae deletion strains, locus YPR167C, strain met16, stronger effect = lower value 0.94 | S. cerevisiae deletion strains, strain wtn01, stronger effect = lower value 0.915 | S. cerevisiae strains, strain wild type, stronger effect = lower value 0.952
